Experimental data from the supplement of paper PMC10849652.
About 7,900 targets were measured; listed, in parts, are those with a hit and a random draw of the rest. About 0.6% of all pairs of compound and target were hits. Unmarked numbers belong to inactive results.

Assays:
Experiment in all cases: log2 fold change, soluble protein after heating vs DMSO (PISA); higher = thermal stabilisation; K562 cells, 10 uM, 30 min; active = over 0.2 and 3.5 SD of the protein, either way, in both replicates (recomputed)
erlotinib = compound: C#Cc1cccc(Nc2ncnc3cc(OCCOC)c(OCCOC)cc23)c1 [erlotinib]
Method in brief: (§1)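 K562 cells (2×10^6 cells/mL) were treated with 10 μM compound for 30 min, and aliquots were heated for 3 min over 48°C-58°C. Pooled aliquots were extracted in PBS with 0.5% NP-40 at 4°C, and the supernatant after 21,000xg for 90 min was measured by TMTpro 16plex LC-MS/MS with channel sums equalised. Reported thermal stability, relative to control samples and from duplicates, is a log2 fold change.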

[1] = compound: C/C(=N\NC(=O)C1=CC(=CC=C1)S(=O)(=O)N2CCOCC2)/C3=C(C=CC(=C3)Cl)O
Method in brief: as §1

[2] = compound: C1=CC(=C(C=C1Cl)C2=NC3=NC=CN=C3C(=N2)NC4=CC=NC=C4)F
Method in brief: as §1

[3] = compound: C1=CC(=CC=C1C2=NC3=C(N2)C=C(C=C3)C(=O)N)OC4=CC=C(C=C4)Cl
Method in brief: as §1

[4] = compound: C1=CC2=C(C=CC(=C2)/C=C\3/C(=O)NC(=NCC4=CC=CS4)S3)N=C1
Method in brief: as §1

[5] = compound: C1=CC2=NC=CN=C2C=C1/C=C/3\C(=O)NC(=O)S3
Method in brief: as §1

[6] = compound: C1=CC=C(C=C1)C2=NC(=C(N2)C3=CC=NC=C3)C4=CC(=C(C=C4)Cl)O
Method in brief: as §1

[7] = compound: C1=CC=C2C(=C1)C3=NNC4=CC=CC(=C43)C2=O
Method in brief: as §1

[8] = compound: C1CCN(C1)C(=O)NC2=CC=CC(=C2)NC3=NC=C(C(=N3)NCCC4=CN=CN4)Br
Method in brief: as §1

[9] = compound: C1CN(CCC1(CC2=CC=C(C=C2)Cl)N)C3=NC=NC4=C3C=CN4
Method in brief: as §1

Chain of UniProt Q6L8Q7 (Q6L8Q7 whole entry, looked up): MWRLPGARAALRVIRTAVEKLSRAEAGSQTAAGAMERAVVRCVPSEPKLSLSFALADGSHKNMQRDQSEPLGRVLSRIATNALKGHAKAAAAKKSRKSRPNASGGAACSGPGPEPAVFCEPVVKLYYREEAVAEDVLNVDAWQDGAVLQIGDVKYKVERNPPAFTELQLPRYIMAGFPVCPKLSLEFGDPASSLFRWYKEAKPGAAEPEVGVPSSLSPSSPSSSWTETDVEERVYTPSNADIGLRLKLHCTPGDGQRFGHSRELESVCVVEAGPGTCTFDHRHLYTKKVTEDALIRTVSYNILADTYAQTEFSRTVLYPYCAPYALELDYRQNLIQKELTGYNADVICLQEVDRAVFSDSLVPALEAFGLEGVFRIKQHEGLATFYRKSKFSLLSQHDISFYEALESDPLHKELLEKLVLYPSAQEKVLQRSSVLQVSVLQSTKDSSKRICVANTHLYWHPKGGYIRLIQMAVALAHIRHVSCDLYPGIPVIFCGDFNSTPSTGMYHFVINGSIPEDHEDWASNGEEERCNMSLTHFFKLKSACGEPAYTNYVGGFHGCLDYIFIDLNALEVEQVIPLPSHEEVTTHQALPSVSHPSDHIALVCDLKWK
Chain of UniProt Q9Y244 (Q9Y244 whole entry, looked up): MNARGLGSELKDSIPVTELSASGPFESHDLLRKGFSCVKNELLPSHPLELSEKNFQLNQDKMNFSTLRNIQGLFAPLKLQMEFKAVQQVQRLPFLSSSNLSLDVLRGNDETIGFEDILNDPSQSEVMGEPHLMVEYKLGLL
Chain of UniProt Q8TAP8 (Q8TAP8 whole entry, looked up): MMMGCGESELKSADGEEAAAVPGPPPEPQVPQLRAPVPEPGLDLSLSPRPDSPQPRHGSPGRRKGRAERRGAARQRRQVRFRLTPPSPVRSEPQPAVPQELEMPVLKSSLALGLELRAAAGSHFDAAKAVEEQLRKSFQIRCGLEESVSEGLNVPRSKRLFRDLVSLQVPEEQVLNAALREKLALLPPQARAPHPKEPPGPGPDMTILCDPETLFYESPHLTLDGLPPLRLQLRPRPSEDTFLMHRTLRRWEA
Chain of UniProt P62191 (P62191 whole entry, looked up): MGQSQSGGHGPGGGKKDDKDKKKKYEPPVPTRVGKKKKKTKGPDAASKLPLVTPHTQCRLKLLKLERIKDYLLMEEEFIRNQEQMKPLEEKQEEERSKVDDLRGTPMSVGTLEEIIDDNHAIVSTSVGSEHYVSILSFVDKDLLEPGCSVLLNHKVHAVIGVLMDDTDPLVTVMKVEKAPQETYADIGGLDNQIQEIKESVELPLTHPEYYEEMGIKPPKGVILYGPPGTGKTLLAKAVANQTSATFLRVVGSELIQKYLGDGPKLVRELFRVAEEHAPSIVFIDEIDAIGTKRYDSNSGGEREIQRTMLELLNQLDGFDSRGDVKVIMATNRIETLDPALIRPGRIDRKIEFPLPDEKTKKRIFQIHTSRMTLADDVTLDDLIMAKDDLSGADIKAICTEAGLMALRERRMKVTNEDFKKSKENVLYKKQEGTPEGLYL
Chain of UniProt Q8WXF1 (Q8WXF1 whole entry, looked up): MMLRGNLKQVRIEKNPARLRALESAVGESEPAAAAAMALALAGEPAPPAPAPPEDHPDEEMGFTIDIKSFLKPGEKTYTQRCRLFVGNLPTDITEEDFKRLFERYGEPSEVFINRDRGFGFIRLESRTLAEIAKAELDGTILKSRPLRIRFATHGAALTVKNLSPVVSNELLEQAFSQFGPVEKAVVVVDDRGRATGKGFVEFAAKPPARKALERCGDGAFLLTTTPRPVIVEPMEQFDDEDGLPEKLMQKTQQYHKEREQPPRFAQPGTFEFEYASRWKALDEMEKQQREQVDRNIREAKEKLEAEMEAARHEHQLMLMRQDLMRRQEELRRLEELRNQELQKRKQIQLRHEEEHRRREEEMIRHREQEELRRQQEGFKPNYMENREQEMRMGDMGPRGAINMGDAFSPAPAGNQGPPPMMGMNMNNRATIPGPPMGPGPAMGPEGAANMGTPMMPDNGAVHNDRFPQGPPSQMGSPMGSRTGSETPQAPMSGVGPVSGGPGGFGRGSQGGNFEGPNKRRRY
Chain of UniProt Q01970 (Q01970 whole entry, looked up): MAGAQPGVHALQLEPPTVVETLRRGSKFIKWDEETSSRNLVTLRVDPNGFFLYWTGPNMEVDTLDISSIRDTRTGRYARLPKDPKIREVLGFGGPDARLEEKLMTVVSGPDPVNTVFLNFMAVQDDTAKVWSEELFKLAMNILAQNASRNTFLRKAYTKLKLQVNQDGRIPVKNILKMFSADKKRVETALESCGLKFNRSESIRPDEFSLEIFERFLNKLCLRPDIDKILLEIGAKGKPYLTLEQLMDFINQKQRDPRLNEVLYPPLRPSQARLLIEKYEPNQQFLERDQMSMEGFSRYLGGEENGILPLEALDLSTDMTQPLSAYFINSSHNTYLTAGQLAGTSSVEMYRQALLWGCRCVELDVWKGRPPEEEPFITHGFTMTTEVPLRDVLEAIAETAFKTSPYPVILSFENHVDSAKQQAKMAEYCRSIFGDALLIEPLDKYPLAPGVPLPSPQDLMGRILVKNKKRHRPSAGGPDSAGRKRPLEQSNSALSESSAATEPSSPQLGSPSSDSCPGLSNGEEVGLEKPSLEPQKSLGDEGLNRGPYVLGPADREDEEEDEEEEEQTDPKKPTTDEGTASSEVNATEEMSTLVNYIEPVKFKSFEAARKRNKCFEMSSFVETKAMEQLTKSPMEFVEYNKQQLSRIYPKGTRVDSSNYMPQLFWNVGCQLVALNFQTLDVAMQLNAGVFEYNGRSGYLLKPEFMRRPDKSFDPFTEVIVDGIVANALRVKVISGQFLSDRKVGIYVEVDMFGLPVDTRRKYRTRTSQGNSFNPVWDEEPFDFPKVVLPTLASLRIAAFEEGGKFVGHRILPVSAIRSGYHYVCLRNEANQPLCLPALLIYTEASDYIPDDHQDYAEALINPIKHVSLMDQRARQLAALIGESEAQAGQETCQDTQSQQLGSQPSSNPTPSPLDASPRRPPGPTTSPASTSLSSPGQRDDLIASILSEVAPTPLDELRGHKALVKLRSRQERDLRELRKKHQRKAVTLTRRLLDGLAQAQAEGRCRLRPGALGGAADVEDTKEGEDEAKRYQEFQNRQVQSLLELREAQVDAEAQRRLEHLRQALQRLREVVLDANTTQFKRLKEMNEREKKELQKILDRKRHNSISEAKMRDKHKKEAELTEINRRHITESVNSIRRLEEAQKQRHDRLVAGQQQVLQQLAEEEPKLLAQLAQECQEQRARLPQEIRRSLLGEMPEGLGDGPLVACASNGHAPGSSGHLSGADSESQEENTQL
Chain of UniProt O95453 (O95453 whole entry, looked up): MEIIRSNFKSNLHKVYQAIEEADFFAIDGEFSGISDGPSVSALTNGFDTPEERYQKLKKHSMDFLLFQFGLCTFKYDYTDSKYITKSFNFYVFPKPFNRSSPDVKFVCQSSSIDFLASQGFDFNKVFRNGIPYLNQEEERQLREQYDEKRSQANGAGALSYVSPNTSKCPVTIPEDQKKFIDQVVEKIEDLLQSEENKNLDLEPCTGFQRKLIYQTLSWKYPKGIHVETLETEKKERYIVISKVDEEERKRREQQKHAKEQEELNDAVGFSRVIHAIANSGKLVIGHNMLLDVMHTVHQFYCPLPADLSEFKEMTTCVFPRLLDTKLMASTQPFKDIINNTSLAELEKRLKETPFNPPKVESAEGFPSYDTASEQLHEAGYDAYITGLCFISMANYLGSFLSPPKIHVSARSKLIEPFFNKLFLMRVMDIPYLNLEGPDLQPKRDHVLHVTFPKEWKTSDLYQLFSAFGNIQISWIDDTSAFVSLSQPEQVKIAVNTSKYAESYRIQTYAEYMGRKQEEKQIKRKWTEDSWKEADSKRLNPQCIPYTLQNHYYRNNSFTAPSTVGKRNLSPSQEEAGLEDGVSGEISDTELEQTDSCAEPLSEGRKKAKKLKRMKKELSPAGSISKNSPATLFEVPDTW
Chain of UniProt Q9Y5K3 (Q9Y5K3 whole entry, looked up): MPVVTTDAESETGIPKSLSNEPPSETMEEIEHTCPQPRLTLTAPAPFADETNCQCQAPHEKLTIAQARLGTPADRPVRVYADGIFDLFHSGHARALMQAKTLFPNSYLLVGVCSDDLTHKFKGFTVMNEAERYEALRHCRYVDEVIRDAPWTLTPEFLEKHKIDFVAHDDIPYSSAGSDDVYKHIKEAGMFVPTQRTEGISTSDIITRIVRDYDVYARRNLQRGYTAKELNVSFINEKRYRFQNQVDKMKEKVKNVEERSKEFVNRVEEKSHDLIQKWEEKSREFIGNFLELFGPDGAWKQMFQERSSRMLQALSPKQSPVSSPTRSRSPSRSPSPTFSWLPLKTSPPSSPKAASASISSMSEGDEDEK
Chain of UniProt P28070 (P28070 whole entry, looked up): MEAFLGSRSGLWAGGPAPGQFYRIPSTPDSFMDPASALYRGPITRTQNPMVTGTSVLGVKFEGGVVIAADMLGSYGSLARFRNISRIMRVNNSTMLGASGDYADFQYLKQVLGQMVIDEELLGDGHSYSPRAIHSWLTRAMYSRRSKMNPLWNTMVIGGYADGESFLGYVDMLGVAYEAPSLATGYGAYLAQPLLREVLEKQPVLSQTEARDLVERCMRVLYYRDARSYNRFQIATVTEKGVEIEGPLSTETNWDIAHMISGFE
Chain of UniProt Q16401 (Q16401 whole entry, looked up): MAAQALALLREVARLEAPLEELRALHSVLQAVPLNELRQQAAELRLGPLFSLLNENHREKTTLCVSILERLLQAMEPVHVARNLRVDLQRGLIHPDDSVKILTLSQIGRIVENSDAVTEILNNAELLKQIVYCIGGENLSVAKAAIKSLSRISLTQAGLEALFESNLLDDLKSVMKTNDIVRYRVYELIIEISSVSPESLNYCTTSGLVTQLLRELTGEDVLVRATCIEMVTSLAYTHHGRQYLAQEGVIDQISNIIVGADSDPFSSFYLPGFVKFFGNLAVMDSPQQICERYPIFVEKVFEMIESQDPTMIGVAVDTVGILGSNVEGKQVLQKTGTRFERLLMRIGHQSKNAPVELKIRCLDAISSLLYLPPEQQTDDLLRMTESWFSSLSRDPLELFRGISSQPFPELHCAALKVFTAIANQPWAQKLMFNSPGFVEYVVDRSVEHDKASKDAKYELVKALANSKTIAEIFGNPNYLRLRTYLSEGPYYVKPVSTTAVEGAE

| Target | log2 fold change (erlotinib) | log2 fold change [1] | log2 fold change [2] | log2 fold change [3] | log2 fold change [4] | log2 fold change [5] | log2 fold change [6] | log2 fold change [7] | log2 fold change [8] | log2 fold change [9] |
| --- | --- | --- | --- | --- | --- | --- | --- | --- | --- | --- |
| PEX7 (UniProt O00628) | 0.021 | 0.034 | 0.034 | 0.276 (active) | 0.08 | -0.117 | 0.039 | -0.041 | -0.031 | 0.063 |
| PTTG1 (UniProt O95997) | -0.024 | 0.094 | -0.024 | 0.029 | -0.043 | -0.005 | -0.205 | -0.045 | -0.024 | -0.093 |
| POP1 (UniProt Q99575) | -0.01 | 0.028 | -0.015 | 0.029 | -0.011 | 0.022 | 0.017 | -0.016 | 0 | -0.01 |
| PRKAR2A (UniProt P13861) | -0.002 | 0.013 | -0.024 | 0.062 | 0.082 | -0.005 | -0.021 | -0.004 | -0.177 | -0.486 (active) |
| PSPC1 (UniProt Q8WXF1) | -0.024 | 0.014 | -0.036 | 0.043 | -0.008 | 0.004 | -0.101 | -0.141 | -0.033 | -0.061 |
| PCYT1B (UniProt Q9Y5K3) | 0.05 | 0.068 | -0.043 | 0.023 | 0.078 | 0.079 | -0.066 | 0.004 | 0.01 | -0.003 |
| PARN (UniProt O95453) | 0 | 0.052 | 0.08 | -0.008 | -0.028 | 0.034 | -0.019 | -0.001 | -0.02 | 0.109 |
| PPP2R5C isoform 4 (UniProt Q13362) | 0.036 | -0.022 | 0.218 | -0.025 | -0.039 | -0.004 | -0.029 | -0.015 | 0 | 0.019 |
| PTRH2 (UniProt Q9Y3E5) | 0.015 | 0.048 | 0.125 | -0.002 | 0.049 | -0.004 | 0.169 | -0.022 | -0.038 | 0.007 |
| PPIL4 (UniProt Q8WUA2) | 0.011 | 0.056 | -0.049 | 0.043 | -0.023 | 0 | 0.04 | -0.009 | -0.06 | -0.044 |
| POMP (UniProt Q9Y244) | 0.003 | -0.018 | 0.373 (active) | 0.015 | -0.073 | 0.086 | -0.018 | 0.003 | 0.061 | -0.034 |
| PSMD5 (UniProt Q16401) | -0.015 | 0.038 | 0.063 | -0.007 | 0 | 0.027 | -0.001 | -0.012 | 0.014 | -0.004 |
| PRKAA1 isoform 2 (UniProt Q13131) | 0 | 0.026 | 0.084 | 0.045 | 0.018 | 0.013 | 0.012 | -0.051 | -0.034 | 0.012 |
| PLCB3 (UniProt Q01970) | -0.004 | 0.028 | 0.005 | 0.023 | 0.054 | 0.016 | -0.011 | 0.034 | -0.057 | -0.07 |
| PRPF40A (UniProt O75400) | 0.082 | 0.083 | -0.087 | 0.012 | 0.032 | 0.007 | -0.037 | -0.135 | -0.129 | -0.124 |
| PGGHG (UniProt Q32M88) | 0.059 | 0.114 | 0.024 | 0.002 | -0.44 (active) | 0.048 | -0.049 | -0.248 | -0.225 | 0.119 |
| PEF1 (UniProt Q9UBV8) | -0.053 | 0.108 | 0.079 | -0.029 | 0.134 | -0.064 | 0.109 | 0.035 | -0.008 | -0.069 |
| PDE12 (UniProt Q6L8Q7) | -0.023 | 0.018 | 0.052 | 0.027 | 0.001 | -0.008 | -0.015 | 0.054 | -0.04 | 0.026 |
| PIK3C3 (UniProt Q8NEB9) | -0.005 | -0.004 | -0.157 | -0.005 | 0.011 | 0.087 | -0.007 | 0.048 | -0.024 | 0.06 |
| PEA15 isoform 2 (UniProt Q15121) | 0.001 | 0.042 | 0.056 | 0.026 | -0.014 | 0.055 | -0.006 | 0.072 | 0.016 | -0.064 |
| PSMD9 (UniProt O00233) | 0.015 | 0.015 | 0.022 | -0.012 | -0.068 | 0.041 | 0.006 | 0.008 | 0.009 | 0.03 |
| POLR2I (UniProt P36954) | -0.058 | -0.107 | 0.108 | 0.068 | -0.073 | -0.117 | 0.079 | -0.043 | -0.092 | 0 |
| PARL (UniProt Q9H300) | -0.019 | 0.015 | 0.011 | -0.011 | 0.016 | 0.044 | 0.026 | -0.012 | 0.015 | 0.017 |
| PSMC1 (UniProt P62191) | -0.093 | -0.063 | -0.034 | 0.037 | -0.027 | -0.028 | -0.017 | 0.029 | 0.012 | -0.004 |
| PECAM1 (UniProt P16284) | -0.039 | 0.072 | -0.055 | 0.057 | 0.054 | -0.024 | -0.05 | -0.133 | 0.057 | 0.021 |
| PPP1R35 (UniProt Q8TAP8) | 0.137 | -0.064 | -0.038 | 0.029 | 0.01 | 0.034 | 0.021 | -0.031 | 0.009 | 0.001 |
| PKM (UniProt P14618) | 0.008 | -0.005 | 0.052 | 0.003 | 0.002 | -0.003 | -0.016 | -0.011 | -0.006 | 0.029 |
| PTPA (UniProt Q15257) | 0.022 | 0.034 | 0.069 | 0.127 | -0.01 | 0.01 | 0.022 | 0.029 | -0.037 | -0.013 |
| POM121 (UniProt Q96HA1) | -0.013 | -0.075 | -0.127 | 0.033 | 0.118 | -0.008 | -0.137 | -0.185 | -0.087 | -0.106 |
| PSMB4 (UniProt P28070) | -0.056 | -0.024 | -0.003 | 0.001 | -0.024 | -0.035 | -0.028 | 0.001 | 0.008 | 0.037 |
